Experimental data: ChEMBL document CHEMBL4513216, “Probing the Open Global Health Chemical Diversity Library for Multistage-Active Starting Points for Next-Generation Antimalarials” (ACS Infect Dis, 2020)
Among all 69,000 compounds or so, about 8,600 (12%) showed an effect of 50% or more. The sample as a whole holds a higher share of strong results than the screen did.

system: Plasmodium berghei; assay: Screen against P. berghei liver stage (PbLuc), transformed with Luciferase, at 10uM; assay type: functional, HepG2; conditions: tested at 10 uM

Row | SMILES | INHIBITION [%]
1 | CCOc1cc(C)nc(N2CCN(C(=O)c3ccncc3)CC2)n1 | 33.8
2 | CC(Sc1nnnn1C1CCOCC1)C(F)(F)F (stereo not given) | 52.8
3 | COc1ccc(CCNC(=O)C(C)Nc2cc(C)ccc2C)cc1 (stereo not given) | 44.9
4 | COCCc1noc(CN2CCN(c3ccc(OC)cc3)C(=O)C2C)n1 (stereo not given) | 3.3
5 | Cc1ccc(C2CCCN2S(=O)(=O)N(C)Cc2cnccn2)o1 (stereo not given) | 37.9
6 | Cc1noc(C)c1CCC(=O)N[C@@H]1CCC[C@@H](Oc2cccnc2)[C@@H]1O | -27.1
7 | Cc1cc(C)c2cc(CNCc3ccco3)c3nn(C)c(=O)n3c2c1 | 60.4
8 | Cc1cccc(N2CC3(CCN(Cc4nccn4C)C3)CC2=O)c1 (stereo not given) | 52
9 | CCOC(=O)CN1CCC(C(=O)c2cc(F)ccc2F)CC1 | 32.6
10 | CC(C)CCN(C(=O)CCn1cc(S(N)(=O)=O)cn1)C1CC1 | 11.4
11 | Cc1cc(CN(C)C(=O)CN2CC3(CCNCC3)OC2=O)no1 | -20.7
12 | Cc1cccc(-c2nc(CNC3CCc4ncnn4C3)no2)c1 (stereo not given) | 23.7
13 | Fc1cccnc1N1CCOCC2(CCCN(c3nncs3)C2)C1 (stereo not given) | 12.6
14 | Cc1ccc(N2CC3(CCN(c4nccs4)C3)C2)nn1 | 58.5
15 | Cn1ccnc1-c1cn(CCc2nnc(N)s2)nn1 | 40.2
16 | CCC1CN(CCCO)c2ccccc2O1 (stereo not given) | 29.8
17 | N#Cc1ccc(N2CCCN(CCCn3cncn3)CC2)cc1 | 9.87
18 | Cn1nc(Br)c2c(NCCSCCCO)ncnc21 | 23.1
19 | O=S(=O)(c1ccc(F)c(F)c1)n1cc(Cl)cn1 | 42.1
20 | COCCN1CCC(CNC(=O)C2(c3cc(C)cc(C)c3)CCC2)C1 (stereo not given) | 40.9
21 | O=C1CCCN1CCCNCc1cc(O)c2cccc(F)c2n1 | -15.8
22 | CSCc1noc(CNC(=O)C2CCN(C3CCCCC3)CC2)n1 | 53.9
23 | Cc1ccc(OCC(=O)N2CCOCC(O)(CN3CCCC3)C2)cc1C (stereo not given) | 37.9

Row | SMILES | INHIBITION [%]
24 | Cc1cc(NC(=O)NC2CCN(C(C)C)CC2)c2ncccc2c1 | 70.5
25 | O=c1[nH]c(NC2CCCC2)nc2nccc(-c3cccs3)c12 | 52.2
26 | CNC(=O)CC1CC2(CCN(Cc3nccs3)CC2)c2ccccc21 (stereo not given) | -0.113
27 | Cc1cc(C(=O)NC2CCc3nc(C)cn3C2)[nH]n1 (stereo not given) | -3.26
28 | CCOc1cc(=O)n2c(c1C(=O)OCc1cccc(C)c1)CCCC2 | 43.8
29 | C1CC(c2noc(C3CC3)n2)N(Cc2nc(C3CC3)no2)C1 (stereo not given) | 2.3
30 | NC(=O)NC(=O)CCSCc1coc(-c2cccc(Cl)c2)n1 | 5.91
31 | Cc1noc(C)c1-c1cc(CCC2CN(C(=O)CN)CCO2)ncn1 (stereo not given) | -7.005
32 | CN(c1ccc(CNc2c(Cl)cccc2C#N)cc1)S(C)(=O)=O | 36.9
33 | Cc1c(NC(=O)c2cccc(Br)c2)c(C(=O)N(C)C)nn1C | 45.8
34 | Cc1cc(N2CCC(Cc3cnccn3)C2)ncn1 (stereo not given) | 2.55
35 | O=C(c1nn[nH]c1Nc1ccc(Cl)cc1)N1CCSCC1 | 11.8
36 | Cc1ncnc2c1CCN(Cc1ccccn1)CC2 | -64.8
37 | Cc1nnc(SCc2cc(=O)n3c4c(sc3n2)CCCC4)[nH]1 | 25.8
38 | Cc1noc(C)c1CN(C)c1ncnc2onc(C)c12 | 74.7
39 | COCC(=O)N1CCN(S(=O)(=O)c2ccccc2)[C@H]2CS(=O)(=O)C[C@H]21 | 25.8
40 | CCc1nn(C)c(Cl)c1CN1CCN(c2nc(C(N)=O)cs2)CC1 | 24.1
41 | CC(=O)N1CCC2(CC1)CN(CC(C)C)CC21CCNC1=O (stereo not given) | -33.1
42 | Cc1c(C(=O)N2CCC(c3nc(C)n4ccsc34)CC2)cnn1C | 42.6
43 | O=C1N(Cc2cccc(Cl)c2)CCC12CCCNC2 (stereo not given) | -15.9
44 | Cc1cccc(-n2cnnc2CCCN2CCOCC2)c1 | 34.4
45 | CCc1ccccc1OCC(=O)N1CCOCC1c1ncon1 (stereo not given) | 60.5
46 | CC(C)OCCN1CCC(Nc2ncccn2)CC1 | 55.9

Row | SMILES | INHIBITION [%]
47 | COc1cc(N2CCC3(CC(=O)N(Cc4csc(C)n4)C3)C2)ncn1 (stereo not given) | 58.4
48 | CN(C)c1nc2c(c(N3CCC(O)CC3)n1)CN(CC1CCNC1)CC2 (stereo not given) | 18.5
49 | Cn1nc(CNC(=O)C2CCCCC2)cc1C1CC1 | 13.6
50 | CCn1nc(C)c(CNC(=O)C2COc3ccccc3C2)c1C (stereo not given) | 15.9
51 | CCCN(CCS(C)(=O)=O)C1CCc2ccccc2C1 (stereo not given) | 53.5
52 | CN(C)C(=O)c1ccc(CNc2c(Cl)cccc2C#N)cc1 | 45.2
53 | Cn1ccnc1C1CCN(S(=O)(=O)c2ccc3[nH]c(=O)[nH]c3c2)CC1 | 62.9
54 | O=C(NC1CC1)[C@H]1C[C@@H]2CCN(CCc3ccccc3)C[C@H]2O1 | 44.4
55 | CC(=O)NCc1ccc(C(=O)N2CCCC2c2cnn(C)c2)o1 (stereo not given) | -1.88
56 | CC(C)CCN(C(=O)c1nc(S(C)(=O)=O)n2ccccc12)C1CC1 | 17.165
57 | CN1CCN(CCNC(=O)C(OC2CCCC2)c2ccccc2)CC1 (stereo not given) | 35.2
58 | Cc1nc(C2CCCN2Cc2cc(Cl)c3c(c2)OCCO3)no1 (stereo not given) | 45.4
59 | N#Cc1ccc(CN(CC(N)=O)C2CCCC2)cc1 | 90.2
60 | CCOCc1cnc2n1CCN(Cc1scnc1C)C2C (stereo not given) | 20.1
61 | Cc1cc(C)n2c(CCCNS(=O)(=O)c3cccs3)nnc2n1 | 31.3
62 | OCC1(CNC2CCc3cc4c(cc32)OCCO4)CC1 (stereo not given) | -122
63 | N[C@@H]1c2ccccc2C2(CCN(c3cnc4ccccc4n3)CC2)[C@H]1O | 44.9
64 | Cc1cc(C)c(N(CC(O)CNCc2ccco2)S(C)(=O)=O)c(C)c1 (stereo not given) | 9.96
65 | CC(C)NC(=O)N1CCc2c(CNc3ncccn3)cncc2C1 | -41.4
66 | Cc1ccc(C(CNCc2cccc3c2OCO3)N2CCOCC2)o1 (stereo not given) | 29.4
67 | O=S(=O)(NCC(c1ccsc1)N1CCCCCC1)c1cccs1 (stereo not given) | 60
68 | Cc1ccc(N2CCN(Cc3ccccc3)C3(CCNCC3)C2=O)cn1 | 8.31
69 | CC(=O)N1CCC2(CCN(C(=O)c3ccc(F)c(C(F)(F)F)c3)C2)C1 (stereo not given) | 17.1

Row | SMILES | INHIBITION [%]
70 | O=C1CCCC2=Nc3nonc3NC(c3ccc(F)cc3F)C12 (stereo not given) | -37.6
71 | CN(C(=O)NCCN1CCOCC1)C1CCN(c2ccccc2)C1=O (stereo not given) | 13.375
72 | O=C1CCCC2=Nc3nonc3NC(c3ccc(Cl)cc3Cl)C12 (stereo not given) | 57.8
73 | COCCN1CCO[C@@H]2CN(C(=O)c3ccc4[nH]ccc4c3)CC[C@@H]2C1 | 1.36
74 | Cc1nc(N2CCCC2)ncc1-c1cc(O)n2ncnc2n1 | 16.8
75 | Cc1oncc1C(=O)N1CCC2(CCN(Cc3cccnc3)C2=O)C1 (stereo not given) | 5.41
76 | O=C(CN1CCC(OCC2CCCO2)CC1)NCC(F)(F)F (stereo not given) | 1.2
77 | Cc1ccc(C(=O)N2C[C@H]3CCC[C@@]3(COCc3ccncc3)C2)cn1 | 43.9
78 | COc1ccc(C(N)=O)cc1NCc1ncc(-c2cccs2)o1 | 69.7
79 | O=C(c1ccc2c(c1)OCCCO2)N1CCCC(n2ccnc2)C1 (stereo not given) | 42
80 | O=C(c1cnc(O)cn1)N1CCCC1c1nc2cc(F)ccc2[nH]1 (stereo not given) | 17.5
81 | CSCc1cc(F)ccc1CNCc1cccnc1 | 35.4
82 | NC(=O)CCN(C(=O)c1cccc2c1OCO2)c1ccccc1 | 51.5
83 | Cc1cn2nc(N3CCCN(Cc4noc(C)n4)CC3)sc2n1 | -9.14
84 | COC(=O)c1cccc(C(=O)N2CCN(c3ccc(Cl)cc3)CC2)n1 | -18.3
85 | Cc1nsc(N2CCN(C(=O)Nc3cccc(C#N)c3)CC2)n1 | 37.2
86 | COc1cccc(C(=O)N2CCN(CC(O)c3ccccc3)CC2)c1 (stereo not given) | 32.2
87 | COc1ccccc1C(O)CNC(=O)Nc1cccnc1OC (stereo not given) | -13.5
88 | COC(=O)CCc1c(C)nc2cc(O)nn2c1C | 53.5
89 | O=C(NCCNC(=O)c1ccc(Cl)cc1)NCCn1cccc1 | -11.9
90 | Cc1ccc(C(=O)N2CCCCC2CNC(N)=O)cc1F (stereo not given) | 44.3
91 | CC(C)(C)n1ncc2c1NC(=O)CSC2c1ccsc1 (stereo not given) | -14.7
92 | Cc1cc(C)nc(NC2CCN(CCOC(C)C)CC2)n1 | 43.9

Row | SMILES | INHIBITION [%]
93 | O=C(c1cc2c(s1)CCCC2)N1CCCC1Cn1cccn1 (stereo not given) | 0.411
94 | C[C@@H]1CCC[C@H](C)N1CC(=O)N1CCc2[nH]c(-c3ccccc3)nc2C1 | 64.8
95 | O=C1CSC(c2cccnc2)c2c(n(C3CCOCC3)[nH]c2=O)N1 (stereo not given) | 48.1
96 | CSCCC(NC(=O)c1ccc2ccccc2n1)C(=O)O (stereo not given) | 42.6
97 | c1ccc(CN2CCC(Cc3noc(C4CC4)n3)CC2)cc1 | 28.8
98 | CO[C@H]1CCN(Cc2ccccn2)[C@@H]2CN(Cc3ccco3)C[C@H]12 | -11.1
99 | O=C(CN1CCc2c(ncn2C2CC2)C1)NC1CCN(C2CC2)CC1 | 39.2
100 | CC(C)(C)c1nccc(N2CCCCC2CNS(C)(=O)=O)n1 (stereo not given) | 16.6
101 | Cc1cc(C)n2ncc(CN3C[C@@H](O)[C@H](Oc4ccccc4)C3)c2n1 | -5.71
102 | CSc1ccc(C(=O)C2CCCN(C(=O)CCn3cncn3)C2)cc1 (stereo not given) | 22.2
103 | CN(C)Cc1nnc2n1CCN(c1cnccn1)CC2 | -4.02
104 | O=C(Cn1cccn1)NCC(c1cccs1)N1CCCC1 (stereo not given) | 28
105 | Cc1ccc(N2CCCC(NCCCS(C)(=O)=O)C2)nn1 (stereo not given) | 14.9
106 | Cc1ccc(N2CCC3(CCN(C(=O)C4CCOC4)CC3)CC2)nn1 (stereo not given) | -45.8
107 | Nc1cc2c(nn1)CCN(C(=O)CCCC1CCCCC1)C2 | 70.8
108 | Cc1cccc(N2CC[C@@H]3[C@@H](CO[C@H]3CNS(C)(=O)=O)C2)n1 | -39.4
109 | Fc1cnc(N2CCn3c(CN4CCCC4)nnc3C2)nc1 | 57.9
110 | O=C(NCc1sc2ccccc2c1Cl)c1cc2n(n1)CCNC2 | 25.1
111 | NC1CCC(n2cc(C(=O)N[C@H]3CCCc4ccccc43)nn2)CC1 (stereo not given in full) | 16.6
112 | Cc1ccc(CN2CCc3c(COCC4CC4)nn(C)c3C2)s1 | 59.3
113 | Fc1cnc(N2CCCn3c(nnc3Cn3ccnc3)C2)nc1 | -68
114 | COCCO[C@H]1CCN(C(=O)c2cccnc2)[C@H]1Cc1cnn(C)c1 | 1.9
115 | Cc1ccc(C(=O)N2CCn3c(COCC4CC4)cnc3C2C)s1 (stereo not given) | -3.24
